For some assays here: Results with a measured potency or affinity are listed apart.
Assays:
Set-up in all cases: scale not given: direction of the effect not stated beside the values
[1] = biological target: Protein translocase subunit SecA (Escherichia coli (strain K12)) (UniProt P10408); assay: Assay to Identify E. coli SecA ATPase Inhibitors; format: functional; settings: 30 µM
[2] = biological target: T1, Ubiquitin-activating enzyme e1, putative (Leishmania donovani (strain BPK282A1)) (UniProt E9BSI1); assay: Leishmania donovani Ubiquitin Activating Enzyme (LdE1); format: functional; settings: 30 µM
T1 sequence (whole entry): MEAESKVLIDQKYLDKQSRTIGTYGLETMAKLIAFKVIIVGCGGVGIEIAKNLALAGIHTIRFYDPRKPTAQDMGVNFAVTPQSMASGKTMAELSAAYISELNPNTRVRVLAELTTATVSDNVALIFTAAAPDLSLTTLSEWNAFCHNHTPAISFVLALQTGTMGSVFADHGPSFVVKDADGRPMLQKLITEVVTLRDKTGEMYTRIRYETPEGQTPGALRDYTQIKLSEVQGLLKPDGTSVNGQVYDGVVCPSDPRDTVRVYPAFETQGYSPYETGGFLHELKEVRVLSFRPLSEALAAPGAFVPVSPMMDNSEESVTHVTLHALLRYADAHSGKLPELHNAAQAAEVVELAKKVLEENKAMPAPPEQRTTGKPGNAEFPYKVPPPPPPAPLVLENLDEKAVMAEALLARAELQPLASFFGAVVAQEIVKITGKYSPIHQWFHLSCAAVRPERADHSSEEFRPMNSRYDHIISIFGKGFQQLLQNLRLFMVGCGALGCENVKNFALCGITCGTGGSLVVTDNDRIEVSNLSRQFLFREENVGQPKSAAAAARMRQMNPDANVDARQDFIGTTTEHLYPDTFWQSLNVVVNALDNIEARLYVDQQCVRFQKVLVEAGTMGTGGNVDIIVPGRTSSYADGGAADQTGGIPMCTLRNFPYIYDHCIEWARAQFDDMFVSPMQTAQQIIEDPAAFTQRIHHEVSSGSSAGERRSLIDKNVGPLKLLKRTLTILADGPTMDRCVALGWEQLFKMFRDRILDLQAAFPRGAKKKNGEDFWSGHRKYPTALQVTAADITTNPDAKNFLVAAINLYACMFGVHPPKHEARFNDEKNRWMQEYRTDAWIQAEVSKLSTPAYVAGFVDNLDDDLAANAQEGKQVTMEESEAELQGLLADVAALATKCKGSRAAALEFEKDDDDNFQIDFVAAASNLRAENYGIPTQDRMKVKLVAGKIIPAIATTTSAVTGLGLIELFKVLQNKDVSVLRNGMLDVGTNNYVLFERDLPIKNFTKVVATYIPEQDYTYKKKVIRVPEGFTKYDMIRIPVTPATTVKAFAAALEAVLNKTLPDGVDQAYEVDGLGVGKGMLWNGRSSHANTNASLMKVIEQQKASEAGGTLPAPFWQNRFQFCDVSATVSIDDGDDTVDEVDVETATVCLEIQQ

[3] = biological target: AMP-activated protein kinase, AMPK (Homo sapiens) (UniProt P54646+O43741+P54619+Q9UGJ0+Q9Y478+Q13131+Q9UGI9); assay: AMP-dependent Kinase enzyme assay. An in vitro enzyme assay that detects ADP turnover that is directly proportional to AMPK activity. This uses naive AMPK that is activated during the assay with MK-8722; format: functional; settings: 30 µM
[4] = biological target: Sialic acid-binding Ig-like lectin 9 (Homo sapiens) (UniProt Q9Y336); assay: Hs-Siglec9 ALPHAscreen SOP 20170721; settings: 10 µM
Trypanosoma cruzi = assay: Trypanosoma cruzi phosphomannomutase and mannose-1-phosphate guanylyltransferase assay; format: functional; settings: 10 µM
[5] = biological target: T2, Arginase-2, mitochondrial (Homo sapiens) (UniProt P78540); assay: in vitro enzyme assay to detect the production of urea directly proportional to the activity of Arginase II; format: functional; settings: 33.3 µM; further: in the data most compounds retested in dose-response had high values
T2 sequence (whole entry): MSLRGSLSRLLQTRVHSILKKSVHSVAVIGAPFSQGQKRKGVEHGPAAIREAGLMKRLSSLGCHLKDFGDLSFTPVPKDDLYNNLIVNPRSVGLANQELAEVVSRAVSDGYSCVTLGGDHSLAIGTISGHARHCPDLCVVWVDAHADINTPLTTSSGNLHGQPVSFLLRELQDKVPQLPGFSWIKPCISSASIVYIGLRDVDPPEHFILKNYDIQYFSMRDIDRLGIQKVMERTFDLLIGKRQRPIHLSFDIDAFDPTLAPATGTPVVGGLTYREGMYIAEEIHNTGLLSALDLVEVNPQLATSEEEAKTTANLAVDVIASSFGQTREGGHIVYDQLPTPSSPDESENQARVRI

[6] = biological target: T3, Proteasome subunit beta (Trypanosoma cruzi) (UniProt O96673); assay: Trypanosoma cruzi proteasome chymotrypsin-like activity (TcProtChymo) assay.; further: in the data most compounds retested in dose-response had high values; format: functional; settings: 9.37 µM
T3 sequence (whole entry): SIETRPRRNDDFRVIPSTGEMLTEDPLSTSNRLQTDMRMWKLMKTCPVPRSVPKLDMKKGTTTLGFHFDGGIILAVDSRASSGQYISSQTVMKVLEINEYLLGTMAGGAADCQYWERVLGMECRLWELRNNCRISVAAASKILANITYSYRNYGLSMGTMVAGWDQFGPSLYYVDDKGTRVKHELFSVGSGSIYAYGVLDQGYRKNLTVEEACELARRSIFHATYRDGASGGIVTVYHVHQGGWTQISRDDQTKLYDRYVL

Homo sapiens = species on record: Homo sapiens; assay: To identify inhibition of the IFN signalling (Jak-Stat) pathway via expression of an eGFP reporter gene under the control of an IFN-stimulated response element (ISRE) containing MxA promoter.; format: functional; settings: 30 µM
[7] = biological target: T4, Tyrosyl-tRNA synthetase, putative (Trypanosoma cruzi (strain CL Brener)) (UniProt Q4DSP6); assay: Trypanosoma cruzi tyrosyl tRNA synthetase (TcYRS) _High Tyrosine SOP; format: functional; settings: 30 µM; further: in the data most compounds retested in dose-response had high values
T4 sequence (whole entry): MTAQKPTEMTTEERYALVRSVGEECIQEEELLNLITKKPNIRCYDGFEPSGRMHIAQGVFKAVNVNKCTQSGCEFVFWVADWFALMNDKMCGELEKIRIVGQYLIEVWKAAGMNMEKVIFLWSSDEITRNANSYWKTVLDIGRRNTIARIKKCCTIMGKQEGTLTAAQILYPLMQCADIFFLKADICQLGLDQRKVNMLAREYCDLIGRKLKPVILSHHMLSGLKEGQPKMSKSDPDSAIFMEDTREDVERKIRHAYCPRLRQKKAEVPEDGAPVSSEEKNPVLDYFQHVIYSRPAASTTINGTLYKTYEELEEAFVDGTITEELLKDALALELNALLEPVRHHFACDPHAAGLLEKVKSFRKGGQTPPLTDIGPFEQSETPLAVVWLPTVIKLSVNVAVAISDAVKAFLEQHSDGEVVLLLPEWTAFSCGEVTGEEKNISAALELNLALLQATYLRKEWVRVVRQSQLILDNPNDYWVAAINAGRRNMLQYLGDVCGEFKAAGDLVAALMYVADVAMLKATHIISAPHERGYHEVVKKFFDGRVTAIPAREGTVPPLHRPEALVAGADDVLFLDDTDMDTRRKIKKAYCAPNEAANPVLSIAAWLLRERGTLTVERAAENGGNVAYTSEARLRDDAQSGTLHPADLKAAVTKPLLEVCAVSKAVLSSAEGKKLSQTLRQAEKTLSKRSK

[8] = biological target: T4, Tyrosyl-tRNA synthetase, putative (Trypanosoma cruzi (strain CL Brener)); assay: Trypanosoma cruzi tyrosyl tRNA synthetase (TcYRS) SOP; format: functional; settings: 30 µM
[9] = biological target: Chromo domain-containing protein 1 (Saccharomyces cerevisiae (strain ATCC 204508 / S288c) (Baker's yeast)) (UniProt P32657); assay: ScCHD-1 Enzyme Inhibition Assay; format: functional; settings: 30 µM; further: in the data most compounds retested in dose-response had high values
Chromo domain-containing protein 1 (Saccharomyces cerevisiae (strain ATCC 204508 / S288c) (Baker's yeast)), sequence (P32657 whole entry, the tested form may be a part): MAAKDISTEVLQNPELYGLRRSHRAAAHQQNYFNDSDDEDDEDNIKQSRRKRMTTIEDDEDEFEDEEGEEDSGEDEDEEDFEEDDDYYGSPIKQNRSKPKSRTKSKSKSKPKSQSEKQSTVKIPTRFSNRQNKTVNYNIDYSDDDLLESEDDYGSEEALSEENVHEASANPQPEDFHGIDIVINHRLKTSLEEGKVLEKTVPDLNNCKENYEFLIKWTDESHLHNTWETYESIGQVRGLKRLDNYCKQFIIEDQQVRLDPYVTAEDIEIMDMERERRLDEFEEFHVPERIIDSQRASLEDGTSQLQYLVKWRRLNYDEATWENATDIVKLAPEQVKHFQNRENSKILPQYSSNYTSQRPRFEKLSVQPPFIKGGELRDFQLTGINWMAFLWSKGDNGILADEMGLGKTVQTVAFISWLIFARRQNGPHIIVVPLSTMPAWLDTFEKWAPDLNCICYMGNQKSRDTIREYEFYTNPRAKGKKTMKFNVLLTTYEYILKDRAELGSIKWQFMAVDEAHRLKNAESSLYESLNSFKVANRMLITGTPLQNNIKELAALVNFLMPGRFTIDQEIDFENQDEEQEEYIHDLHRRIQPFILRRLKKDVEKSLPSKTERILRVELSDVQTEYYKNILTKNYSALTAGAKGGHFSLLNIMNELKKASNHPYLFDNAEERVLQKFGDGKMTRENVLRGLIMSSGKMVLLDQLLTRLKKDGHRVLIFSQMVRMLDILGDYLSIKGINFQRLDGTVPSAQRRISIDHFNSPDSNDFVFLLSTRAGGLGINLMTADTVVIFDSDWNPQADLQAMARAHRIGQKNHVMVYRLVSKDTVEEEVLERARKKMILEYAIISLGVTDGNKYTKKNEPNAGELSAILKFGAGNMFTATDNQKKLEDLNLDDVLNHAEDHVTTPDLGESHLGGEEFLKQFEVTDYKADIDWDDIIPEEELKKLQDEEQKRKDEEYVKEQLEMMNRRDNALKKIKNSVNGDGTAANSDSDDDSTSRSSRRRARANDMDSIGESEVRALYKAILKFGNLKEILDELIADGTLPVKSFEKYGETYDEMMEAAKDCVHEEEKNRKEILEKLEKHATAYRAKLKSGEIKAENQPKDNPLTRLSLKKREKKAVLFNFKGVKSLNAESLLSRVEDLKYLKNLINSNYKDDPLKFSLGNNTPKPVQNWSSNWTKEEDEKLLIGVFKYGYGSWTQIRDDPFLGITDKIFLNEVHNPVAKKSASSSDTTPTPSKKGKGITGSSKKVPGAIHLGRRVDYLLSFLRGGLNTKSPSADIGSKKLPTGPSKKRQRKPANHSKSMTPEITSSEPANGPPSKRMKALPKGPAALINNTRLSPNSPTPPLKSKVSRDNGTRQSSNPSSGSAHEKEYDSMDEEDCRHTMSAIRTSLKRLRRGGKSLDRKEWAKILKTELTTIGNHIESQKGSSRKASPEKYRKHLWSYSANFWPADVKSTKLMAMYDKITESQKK

Sialic acid-binding Ig-like lectin 9 (Homo sapiens), sequence (Q9Y336 whole entry): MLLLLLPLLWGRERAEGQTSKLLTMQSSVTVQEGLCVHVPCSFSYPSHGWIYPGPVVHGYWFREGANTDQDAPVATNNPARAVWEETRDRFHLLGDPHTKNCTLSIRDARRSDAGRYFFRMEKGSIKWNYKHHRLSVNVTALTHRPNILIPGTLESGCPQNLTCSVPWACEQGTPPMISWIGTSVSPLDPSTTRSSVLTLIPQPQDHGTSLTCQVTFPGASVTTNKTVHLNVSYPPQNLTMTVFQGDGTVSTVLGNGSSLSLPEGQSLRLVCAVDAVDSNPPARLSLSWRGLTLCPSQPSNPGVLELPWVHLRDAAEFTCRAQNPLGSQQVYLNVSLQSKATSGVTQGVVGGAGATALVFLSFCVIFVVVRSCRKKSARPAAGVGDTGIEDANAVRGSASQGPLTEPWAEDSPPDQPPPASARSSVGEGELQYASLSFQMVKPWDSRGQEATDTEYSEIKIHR
Protein translocase subunit SecA (Escherichia coli (strain K12)), sequence (P10408 whole entry): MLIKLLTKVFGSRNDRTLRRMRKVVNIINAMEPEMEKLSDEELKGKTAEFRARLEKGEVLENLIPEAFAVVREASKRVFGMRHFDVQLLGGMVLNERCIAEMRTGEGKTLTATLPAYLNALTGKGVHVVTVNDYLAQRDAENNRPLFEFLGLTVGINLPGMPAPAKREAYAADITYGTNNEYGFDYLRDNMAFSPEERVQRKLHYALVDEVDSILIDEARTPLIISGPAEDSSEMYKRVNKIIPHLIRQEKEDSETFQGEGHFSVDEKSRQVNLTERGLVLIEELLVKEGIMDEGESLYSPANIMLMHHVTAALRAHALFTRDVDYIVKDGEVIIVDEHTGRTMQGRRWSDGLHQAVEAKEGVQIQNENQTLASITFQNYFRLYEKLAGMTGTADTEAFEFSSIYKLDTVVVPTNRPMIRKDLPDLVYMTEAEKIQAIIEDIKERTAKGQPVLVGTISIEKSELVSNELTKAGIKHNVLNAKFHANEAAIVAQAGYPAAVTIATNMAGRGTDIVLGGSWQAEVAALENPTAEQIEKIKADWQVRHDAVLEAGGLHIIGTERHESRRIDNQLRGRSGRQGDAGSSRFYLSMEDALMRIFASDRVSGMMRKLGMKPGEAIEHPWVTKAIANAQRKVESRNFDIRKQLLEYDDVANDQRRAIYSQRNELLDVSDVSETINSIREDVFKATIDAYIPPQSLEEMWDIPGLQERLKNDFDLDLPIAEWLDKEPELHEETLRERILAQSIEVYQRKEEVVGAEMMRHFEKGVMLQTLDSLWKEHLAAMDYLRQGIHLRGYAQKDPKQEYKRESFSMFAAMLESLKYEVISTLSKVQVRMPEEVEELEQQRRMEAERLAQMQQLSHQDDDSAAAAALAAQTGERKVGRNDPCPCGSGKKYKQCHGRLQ

| Structure (SMILES) | Percent Effect [1] [%] | Percent Effect [2] [%] | Percent Effect [3] [%] | Percent Effect [4] [%] | Percent Effect (Trypanosoma cruzi) [%] | Percent Effect [5] [%] | Percent Effect [6] [%] | Percent Effect (Homo sapiens) [%] | Percent Effect [7] [%] | Percent Effect [8] [%] | Percent Effect [9] [%] |
| --- | --- | --- | --- | --- | --- | --- | --- | --- | --- | --- | --- |
| O=C(NC1(c2cccc(F)c2)CCOCC1)c1ccoc1 | -5.15 | 5.2 | -0.889 | 5.11 | 2.46 | -6.9 | 1.33 | -3.68 | 2.15 | 8.64 | -3.25 |
| O=C(c1cnccn1)N1CCN(Cc2csc(-c3ccccc3)n2)CC1 | -3.77 | -2.7 | 9.72 | -0.413 | -6.04 | 0.185 | 0.898 | 19.6 | -4.95 | -1.22 | 7.87 |
| CNC(=O)[C@H]1C[C@@H]2CN(C(=O)c3ccco3)C[C@@H]2N1S(C)(=O)=O | -2.51 | 13.3 | -0.761 | -3.21 | 3.48 | 90.5 | 12.7 | -4.85 | 6.25 | 17.5 | -6.67 |
| COC(=O)CCC(=O)N1CCc2[nH]nc(-c3ccc4c(c3)OCO4)c2C1 | -2.09 | 8.11 | 6.85 | 21.3 | 5.18 | 11.2 | 0.258 | -7.33 | 2.15 | 6.17 | -11.9 |
| c1ccc(Cn2ccnc2CN2CCOC(Cn3cccn3)C2)cc1 (stereo not given) | -9.1 | 3.8 | 9.54 | 2.25 | -7.69 | -5.81 | 4.12 | 2.94 | 8.33 | 17.7 | -16.1 |
| Cc1nnc(C(C)N2CCN(Cc3ccc4c(c3)OCO4)CC2)o1 (stereo not given) | -8 | 8.11 | -13.4 | 7.45 | -4.62 | -4.01 | -0.36 | 13.3 | -0.493 | -8.64 | 2.83 |
| COCCCN(CCOC)C(=O)Nc1ccccc1Br | 0.00988 | -5.26 | 4.89 | -4.8 | -1.46 | -10.7 | 2.01 | -13.7 | 3.19 | 2.6 | 0.558 |
| N#Cc1cccc(S(=O)(=O)NC2CCN(Cc3ccccc3)C2=O)c1 (stereo not given) | -2.71 | 12.7 | 0.264 | 4.28 | -4.44 | -6.84 | 2.21 | 1.05 | 3.45 | 11.4 | -7.32 |
| COCCC1COC2(CCN(C(=O)c3ccco3)CC2)C1 (stereo not given) | -2.43 | 13.3 | 5.93 | 0.194 | -0.787 | 3.5 | 0.264 | 0.48 | 8.51 | 16.7 | -2.69 |
| O=S(=O)(Cc1ccccc1)NCC1CCN(c2cnccn2)CC1 | -2.03 | 10.4 | 5.37 | -3.08 | -6.02 | -3.23 | 10.4 | 9.96 | 3.17 | 6.41 | -7.97 |

From ChEMBL document CHEMBL3988442, “University of Dundee, Small-Polar-MMV Screening Library” (2021)
